The values that follow come from PubChem BioAssay AID485314 (National Center for Advancing Translational Sciences (NCATS), 2010).

In all, about 340,000 compounds went through this assay and about 4,500 (1.3%) were called active. Roughly 5% stayed inconclusive and do not appear here. Calls follow the shape of the dose curve; as a rule, active = well fitted inhibition curve with a large enough effect; inconclusive = small, poorly fitted or top-dose-only effect, or another doubt; inactive = no such curve, though single readings can be large or run the other way. Only a selection was taken, and actives are over-represented in it overall.
% is scaled to controls: 0 for no effect and ±100 for the full control effect; potency is read from the fitted curve at half-maximal effect.

This test deals with DNA polymerase beta (Homo sapiens) (UniProt P06746). Put plainly: qHTS Assay for Inhibitors of DNA Polymerase Beta. The conditions noted are these: Pol beta primer extension/strand displacement, fluorescence kinetic; series mostly up to 114 µM; activity change, negative = inhibition: at the top concentration. The procedure, abridged:
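Homogeneous kinetic assay of primer extension and strand displacement by 10 nM Pol beta, preincubated 15 min at room temperature with compound before 50 nM substrate (final) was added. Read at 0 and 10 min; four-parameter Hill fit.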
On the technique in general: In qHTS, concentration-response curves come from the screen itself.
`Cc1c(Cl)cccc1NC(=O)N1CCN(C(=O)c2nsc3ccccc23)CC1`: the “activity change, negative = inhibition” value was -0.591% (inactive).
On the same count and under the same terms, the same measure for `CCOC(=O)c1c(C)oc2ccc(N(C(=O)c3ccncc3)S(=O)(=O)c3ccc(CC)cc3)cc12`: -2.09% (inactive); for `CCOc1ccc(NC(=O)c2c(NC(=O)Cc3ccccc3)sc3c2CCCCC3)cc1`: 25.9% (inactive); for `CC1(C)Cc2c(C#N)c(SCc3nc4ccccc4[nH]3)nc(N3CCOCC3)c2CO1`: 22.2% (inactive).
The same measure, in the same setting: the same measure for `Cc1ccccc1OCCOc1ccc([N+](=O)[O-])cc1/C=N/n1cnnc1`: 2.22% (inactive); for `COc1ccccc1NC(=O)COC(=O)Cc1ccc(S(=O)(=O)N2CCCCC2)s1`: -5.94% (inactive); for `COc1cccc(NC(=O)CSc2cc(=O)n(C)c3ccc(Cl)cc23)c1`: 17.1% (inactive).
For the compound `COc1ccc(OCc2nnc3n2N=C(c2ccccc2)C(CC(=O)O)S3)cc1` (stereo unspecified), the Potency is 22.4 µM (active).
As to `O=C(Nc1ccc(NC(=O)c2cccs2)cn1)c1ccco1`, the “activity change, negative = inhibition” value was -8.35% (inactive).
Still for that read-out and setting: the same measure for `COc1ccccc1-c1cc2nc(C)c(CCC(=O)O)c(C)n2n1`: 7.49% (inactive).
The same measure, in the same setting: the same measure for `Cc1ccsc1/C=N/Nc1ccc(Cl)nn1`: 6.83% (inactive); for `CCc1nnc(NC(=O)/C=C/c2ccc(C)o2)s1`: -10.9% (inactive).
On to `COc1ccccc1CNC(=O)C(=O)NCC(c1cccs1)S(=O)(=O)c1cccs1` (stereo unspecified), for which the “activity change, negative = inhibition” value was 9.72% (inactive).
Still for that read-out and setting: the same measure for `CCn1c2ccccc2c2cc(CN3CCN(Cc4cccc(Cl)c4)CC3)ccc21`: 2.61% (inactive).
Same read-out and setting: the same measure for `COc1ccc(N2CCN(C(=O)C3CCN(S(=O)(=O)c4ccc(C)cc4)CC3)CC2)cc1`: 0.247% (inactive); for `CCOC(=O)C1CCN(c2ncnc3c2c(-c2ccccc2)cn3-c2cccc(C)c2)CC1`: 29.8% (inactive).
Regarding `CCn1cc(C(=O)NCCc2ccccc2)c(=O)c2cc(S(=O)(=O)N3CCCCCC3)ccc21`, the “activity change, negative = inhibition” value was 13% (inactive).
As to `COc1ccc(C(=O)/C=C/c2cccnc2)c(OC)c1`, the “activity change, negative = inhibition” value is 7.61% (inactive).
The same measure, in the same setting: the same measure for `Cc1ccc(Nc2c(-c3ccc(Cl)cc3)nc3sccn23)c(C)c1`: 3.67% (inactive).
Still for that read-out and setting: the same measure for `Cc1cccc(N2CCN(C(=O)c3oc(=O)c4ccccc4c3-c3ccccc3)CC2)c1C`: 7.16% (inactive).
Take `O=C(c1cc2c(s1)CCC2)N1CCN(c2ccccc2)CC1`: the Potency was 17.8 µM (active).
In the case of `O=C(Cc1ccc([N+](=O)[O-])cc1)N/N=C/c1ccco1`, the “activity change, negative = inhibition” value was 5.52% (inactive).
As for `COCCNC(=O)Nc1ccc2nc(-c3ccco3)c(-c3ccco3)nc2c1`, the Potency is 2.24 µM (active).
Take `CCc1ccccc1N1CC(c2nc3ccccc3n2CCCCOc2ccccc2)CC1=O` (stereo unspecified): the “activity change, negative = inhibition” value was 12% (inactive).
Still for that read-out and setting: the same measure for `COc1cccc(Cn2c(SCc3ccc(C(=O)N4CCCCC4)cc3)nc3ccncc32)c1`: 55.1% (inactive); for `CC(C)(C)c1ccc(C(=O)NCC(c2ccco2)S(=O)(=O)c2ccc(F)cc2)cc1` (stereo unspecified): -18.4% (inactive).
In the case of `COc1cc(/C=C2/C(=O)NN(c3cccc(Cl)c3)C2=O)cc(Br)c1O`, the “activity change, negative = inhibition” value is -5.39% (inactive).
Same read-out and setting: the same measure for `COc1ccc(CCC(=O)NCCc2csc(-c3ccc(Cl)cc3)n2)cc1`: -1.93% (inactive).
The same measure, in the same setting: the same measure for `CCOC(=O)c1ccc(-c2ccc(/C=C(\C#N)C(=O)Nc3ccc(C)cc3)o2)cc1`: 9.25% (inactive).
On the same count and under the same terms, the same measure for `CN(C(=O)c1ccc2c(c1)N(Cc1cccc(Cl)c1)C(=O)c1ccccc1S2=O)C1CCCCC1` (stereo unspecified): 4.04% (inactive); for `CCCOc1ccc(-c2cccc(NS(=O)(=O)c3ccccc3)c2)nn1`: 0.493% (inactive).
As for `CCSc1nnc(NC(=O)c2ccc(C)cc2)s1`, the “activity change, negative = inhibition” value was -1.08% (inactive).
As to `C#Cc1ccc([C@@H]2C=C(C(=O)O)O[C@H](OCCCCO)C2)cc1`, the Potency is 28.2 µM (active).
Regarding `O=C(Nc1nc2c(s1)CCCC2)c1ccccc1F`, the “activity change, negative = inhibition” value was 3.06% (inactive).
Regarding `COC(=O)c1ccc2c(c1)N(CC(=O)Nc1ccc(C)c(C)c1)C(=O)c1ccccc1S2`, the “activity change, negative = inhibition” value is -5.63% (inactive).
As to `CCn1c(SCC(=O)NCc2ccco2)nnc1-c1ccc(N)cc1`, the “activity change, negative = inhibition” value is 3.21% (inactive).
On the same count and under the same terms, the same measure for `COc1cccc(-c2nc(CS(=O)(=O)CC(=O)N3CCN(c4cc(C)ccc4C)CC3)c(C)o2)c1`: -0.161% (inactive); for `COc1ccc(CC(=O)Nc2nnc3n2CCS3)cc1OC`: 4.66% (inactive); for `COc1cccc(NC(=O)N(Cc2cn(C)c3ccccc23)C2CCCCCC2)c1`: -7.08% (inactive).
On to `Cc1cc(C(=O)N/N=C/c2ccc(O)c([N+](=O)[O-])c2)c(C)n1-c1ccc(F)cc1`, for which the Potency was 20 µM (active).
Consider `CCCN1CCN(C(=O)Cn2ncc3ccccc32)CC1`, for which the Potency is 12.6 µM (active).
Regarding `O=C(Nc1ccc(S(=O)(=O)Nc2nccs2)cc1)c1cc(-c2ccncc2)nc2ccccc12`, the Potency is 15.8 µM (active).
Take `CCOc1ccc(Nc2nc(Cc3nnc(SCC(=O)NC4CCCC4)n3C)cs2)cc1`: the “activity change, negative = inhibition” value was 19.3% (inactive).
The same measure, in the same setting: the same measure for `N#Cc1c(-c2ccc(F)cc2)nc(-c2ccccc2)[nH]c1=O`: 1.71% (inactive); for `COC(=O)CCCC1=CC2=CC(=O)C(C)(OC(=O)c3cccs3)C(=O)C2=CN1CC(C)C` (stereo unspecified): 23.9% (inactive).
The same measure, in the same setting: the same measure for `O=C(Nc1nnc(C2CC(=O)N(c3ccc(Cl)cc3)C2)s1)c1ccco1` (stereo unspecified): -0.775% (inactive); for `COc1ccc(CNC(=O)CSCc2nc(-c3ccccc3F)oc2C)cc1`: 0.319% (inactive); for `Cc1ccccc1CCNC(=O)C1CCN(c2nc3ccccc3nc2C(F)(F)F)CC1`: -0.653% (inactive).
On the same count and under the same terms, the same measure for `COc1ccc(S(=O)(=O)n2nc(C)c(S(=O)(=O)N3CCCCCC3)c2C)cc1`: -16.8% (inactive).
On to `CC(C)c1nc2oc3c(N4CCN(C)CC4)ncnc3c2c2c1CCC2`, for which the Potency is 12.6 µM (active).
Take `Cc1nnc(C)n1-c1ccc(C(=O)Nc2cccc(Br)c2)cc1`: the “activity change, negative = inhibition” value was 1.29% (inactive).
